± gives the standard deviation of the averaged measurements.
Key:
Conditions in all cases: concentration: 10 µM; 24 h
HCC1569 [1] = test: cell number relative to DMSO (% of DMSO); higher = more cells (less growth inhibition / toxicity)
In short: (§1)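 Cells were seeded at 800 per well in 384-well plates with RPMI containing 10% FBS; both HCC1569 and TDF lines were used. Compounds were added at 10 µM for 24 h at 37 °C, in triplicate, before fixation in 3.7% formaldehyde and staining with a rabbit anti-H1.0 antibody, an AlexaFluor 647 secondary and DAPI. H1.0 nuclear intensity or cell number is reported as percent of the plate control using the median of replicates, and HCC1569 values were smoothed for positional effects.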

TDF [2] = test: as above
In short: as §1

TDF [3] = test: H1.0 immunofluorescence intensity relative to DMSO (% of DMSO); higher = stronger H1.0 induction, active = 120 or more
In short: as §1

HCC1569 [4] = test: H1.0 immunofluorescence intensity relative to DMSO (% of DMSO); higher = stronger H1.0 induction, active = 140 or more
In short: as §1
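Throughout, for H1.0 immunofluorescence intensity relative to DMSO: TDF is a line of transformed human dermal fibroblasts of mesenchymal origin.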
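Throughout, for cell number relative to DMSO: TDF denotes transformed human dermal fibroblasts of mesenchymal origin.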

| Structure (SMILES) | cell number (HCC1569 [1]) | cell number (TDF [2]) | H1.0 immunofluorescence intensity (TDF [3]) | H1.0 immunofluorescence intensity (HCC1569 [4]) |
| --- | --- | --- | --- | --- |
| CCC(CO)NC(=O)C1C=C2c3cccc4[nH]cc(c34)CC2N(C)C1.O=C(O)C=CC(=O)O (stereo not drawn) [Methylergonovine maleate] | 101 ± 2.1 | 100 ± 2.5 | 97.4 (inactive) | 92.3 (inactive) |
| CC[NH+](CC)CC.Nc1ncnc2c1ncn2C1OC2COP([O-])(=S)OC2C1O (stereo not drawn) [Rp-cAMPS triethylamine] | 103 | 113 | 86 (inactive) | 88.3 (inactive) |
| CC1=C2CC3C(CC=C4CC(O)CCC43C)C2CCC12OC1CC(C)CNC1C2C (stereo not drawn) [Cyclopamine] | 104 | 107 | 94.9 (inactive) | 92 (inactive) |
| CC(C)c1cccc(C(C)C)c1O [Propofol] | 99.2 ± 2.9 | 93.1 ± 16 | 93.7 (inactive) | 95.8 (inactive) |
| CN(C)C(=O)C(CCN1CCC(O)(c2ccc(Cl)cc2)CC1)(c1ccccc1)c1ccccc1.Cl [Loperamide.HCl] | 102 | 98.6 | 97.6 (inactive) | 105 (inactive) |
| O=C(O)c1nn(Cc2ccc(Cl)cc2Cl)c2ccccc12 [Lonidamine] | 107 | 96.2 | 94.3 (inactive) | 92.3 (inactive) |
| Cc1c(N)nc(C(CC(N)=O)NCC(N)C(N)=O)nc1C(=O)NC(C(=O)NC(C)C(O)C(C)C(=O)NC(C(=O)NCCc1nc(-c2nc(C(=O)NCCC[S+](C)C)cs2)cs1)C(C)O)C(OC1OC(CO)C(O)C(O)C1OC1OC(CO)C(O)C(OC(N)=O)C1O)c1cnc[nH]1.O=S(=O)([O-])O (stereo not drawn) [Bleomycin sulfate] | 93.1 | 99.4 | 88.5 (inactive) | 99.1 (inactive) |
| CN(C(=O)Cc1ccc(Cl)c(Cl)c1)C(CN1CCCC1)c1cccc(OCC(=O)O)c1.Cl (stereo not drawn) [ICI 204,448 hydrochloride] | 104 | 104 | 89.4 (inactive) | 92.8 (inactive) |
| CC1=C(O)C(=O)C=C2C1=CC=C1C2(C)CCC2(C)C3CC(C)(C(=O)O)CCC3(C)CCC12C (stereo not drawn) [Celastrol] | 38 | 64 | 120 (inactive) | 114 (inactive) |
| Br.CN1CCc2cc(O)cc3c2C1Cc1ccc(O)c(O)c1-3 (stereo not drawn) [R(-)-2,10,11-Trihydroxyaporphine hybrobromide] | 99 | 113 | 84.4 (inactive) | 94.3 (inactive) |
| Cc1sc2c(c1C)C(c1ccc(Cl)cc1)=N[C@@H](CC(N)=O)c1nnc(C)n1-2 | 79.2 | 67.9 | 141 (active) | 220 (active) |
| CCC1C2CC3C4N(C)c5ccccc5C45CC(C2C5O)N3C1O (stereo not drawn) [Ajmaline] | 101 | 86.8 | 96.9 (inactive) | 93.1 (inactive) |
| COc1cc(C2c3cc4c(cc3C(O)C3COC(=O)C23)OCO4)cc(OC)c1OC (stereo not drawn) [Podophyllotoxin] | 61.2 ± 1.9 | 10.1 ± 0.34 | 152 (active) | 128 (inactive) |
| CC(CCc1ccccc1)NC(C)C(O)c1ccc(O)cc1.Cl (stereo not drawn) [Buphenine.HCl] | 101 | 104 | 90 (inactive) | 115 (inactive) |
| C=C1CC2C(CCC3(C)C(=O)CCC23)C2(C)C=CC(=O)C=C12 (stereo not drawn) [Exemestane] | 101 | 97.4 | 98.1 (inactive) | 102 (inactive) |
| Cl.O=C(N[C@H]1CN2CCC1CC2)c1c[nH]c2ccsc2c1=O | 106 | 94.7 | 98.3 (inactive) | 107 (inactive) |
| C1CCc2nnnn2CC1 [Pentylenetetrazole] | 102 | 113 | 99 (inactive) | 98.1 (inactive) |
